# Data reported in PubChem BioAssay (NCI).
# Several values for one entry are separate records, joined by “and”; a condition that tells them apart may be missing. Equal values may be shown once. The panel holds about 83,000 compounds, 20% with a hit somewhere; the sample as a whole holds those more often.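 Interpretation: 100, growth as untreated; towards 0, rising growth inhibition; 0, no net growth; 0 to -100, cell death. Compounds scoring below 10 were considered active.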 Activity calls are given as the source filed them.
# Experiments:
# Experiment in all cases: NCI-60 one-dose screen, 48 h (100 = growth as untreated, 0 = no growth, -100 = all killed)
# BT-549 breast = tested on: BT-549 breast
# MDA-MB-435 melanoma = tested on: MDA-MB-435 melanoma
# SW-620 colon = tested on: SW-620 colon
# MCF7 breast = tested on: MCF7 breast
# HCT-116 colon = tested on: HCT-116 colon
# HCC-2998 colon = tested on: HCC-2998 colon
# KM12 colon = tested on: KM12 colon
smiles,measurement,setting,value
NCc1c(O)ccc2ccccc12,growth,BT-549 breast; 10 µM,101% (inactive)
same,growth,MDA-MB-435 melanoma; 10 µM,103% (inactive)
same,growth,SW-620 colon; 10 µM,107% (inactive)
same,growth,MCF7 breast; 10 µM,95.3% (inactive)
same,growth,HCT-116 colon; 10 µM,102% (inactive)
same,growth,HCC-2998 colon; 10 µM,102% (inactive)
same,growth,KM12 colon; 10 µM,96% (inactive)
O=C1C=CC(=O)N1c1ccc(N2C(=O)C=CC2=O)cc1,growth,BT-549 breast; 10 µM,89.6% (inactive)
same,growth,MDA-MB-435 melanoma; 10 µM,107% (inactive)
same,growth,SW-620 colon; 10 µM,112% (inactive)
same,growth,MCF7 breast; 10 µM,97% (inactive)
same,growth,HCT-116 colon; 10 µM,98.3% (inactive)
same,growth,HCC-2998 colon; 10 µM,115% (inactive)
same,growth,KM12 colon; 10 µM,113% (inactive)
CC[C@@]1(OC(=O)CN(C)C)C(=O)OCc2c1cc1n(c2=O)Cc2cc3c(N)cccc3nc2-1,growth,BT-549 breast; 10 µM,-11.8% (active)
same,growth,MDA-MB-435 melanoma; 10 µM,-44.7% (active)
same,growth,SW-620 colon; 10 µM,3.83% (active)
same,growth,MCF7 breast; 10 µM,-1.34% (active)
same,growth,HCT-116 colon; 10 µM,0.716% (active)
same,growth,HCC-2998 colon; 10 µM,-14.7% (active)
same,growth,KM12 colon; 10 µM,0.253% (active)
O=C1c2ccccc2CCC1(Br)Br,growth,BT-549 breast; 10 µM,-31.9% (active)
same,growth,MDA-MB-435 melanoma; 10 µM,3.86% (active)
same,growth,SW-620 colon; 10 µM,-45.5% (active)
same,growth,MCF7 breast; 10 µM,21.6% (inactive)
same,growth,HCT-116 colon; 10 µM,-90% (active)
same,growth,HCC-2998 colon; 10 µM,77.2% (inactive)
same,growth,KM12 colon; 10 µM,87.2% (inactive)
Cc1cc(O)c2c(c1O)C(=O)C13C(=C2O)C(=O)C2C(O)C1C1C(O)C3C(=O)C3=C(O)c4c(O)cc(C)c(O)c4C(=O)C321 (configuration not stated),growth,BT-549 breast; 10 µM,-53.3% (active)
same,growth,MDA-MB-435 melanoma; 10 µM,-14.7% (active)
same,growth,SW-620 colon; 10 µM,8.3% (active)
same,growth,MCF7 breast; 10 µM,4.59% (active)
same,growth,HCT-116 colon; 10 µM,2.8% (active)
same,growth,HCC-2998 colon; 10 µM,-43.6% (active)
same,growth,KM12 colon; 10 µM,-53.3% (active)
Cn1c2nc3ccccc3c-2nc2ccccc21,growth,BT-549 breast; 10 µM,90.5% (inactive) and 92.6% (inactive)
same,growth,MDA-MB-435 melanoma; 10 µM,109% (inactive) and 125% (inactive)
same,growth,SW-620 colon; 10 µM,79% (inactive) and 90% (inactive)
same,growth,MCF7 breast; 10 µM,77.3% (inactive) and 67.5% (inactive)
same,growth,HCT-116 colon; 10 µM,92.7% (inactive) and 80.9% (inactive)
same,growth,HCC-2998 colon; 10 µM,118% (inactive) and 102% (inactive)
same,growth,KM12 colon; 10 µM,92.4% (inactive) and 83.5% (inactive)
CCOC(=O)[C@]1(Br)CC[C@@]1(Br)C(=O)OCC,growth,BT-549 breast; 10 µM,123% (inactive)
same,growth,MDA-MB-435 melanoma; 10 µM,94.8% (inactive)
same,growth,SW-620 colon; 10 µM,76.2% (inactive)
same,growth,MCF7 breast; 10 µM,93.4% (inactive)
same,growth,HCT-116 colon; 10 µM,88.9% (inactive)
same,growth,HCC-2998 colon; 10 µM,124% (inactive)
same,growth,KM12 colon; 10 µM,142% (inactive)
O=[N+]([O-])c1cc(S(=O)(=O)Nc2ccccc2)ccc1Cl,growth,BT-549 breast; 10 µM,92.5% (inactive)
same,growth,MDA-MB-435 melanoma; 10 µM,98.6% (inactive)
same,growth,SW-620 colon; 10 µM,105% (inactive)
same,growth,MCF7 breast; 10 µM,84% (inactive)
same,growth,HCT-116 colon; 10 µM,92.1% (inactive)
same,growth,HCC-2998 colon; 10 µM,90% (inactive)
same,growth,KM12 colon; 10 µM,98.5% (inactive)
ClCCn1c(CCl)nc2ccc(Cl)cc21,growth,BT-549 breast; 10 µM,-66.2% (active)
same,growth,MDA-MB-435 melanoma; 10 µM,-83% (active)
same,growth,SW-620 colon; 10 µM,-54.6% (active)
same,growth,MCF7 breast; 10 µM,-6.55% (active)
same,growth,HCT-116 colon; 10 µM,-28.9% (active)
same,growth,HCC-2998 colon; 10 µM,-2.45% (active)
same,growth,KM12 colon; 10 µM,-43% (active)
S=P(N1CC1)(N1CC1)N1CC1,growth,BT-549 breast; 10 µM,102% (inactive) and 85.8% (inactive)
same,growth,BT-549 breast; 100 µM,47.5% (inactive)
same,growth,MDA-MB-435 melanoma; 10 µM,105% (inactive) and 97.2% (inactive)
same,growth,MDA-MB-435 melanoma; 100 µM,64.8% (inactive)
same,growth,SW-620 colon; 10 µM,110% (inactive) and 93.6% (inactive)
same,growth,SW-620 colon; 100 µM,73% (inactive)
same,growth,MCF7 breast; 10 µM,69.5% (inactive)
same,growth,MCF7 breast; 100 µM,29.3% (inactive)
same,growth,HCT-116 colon; 10 µM,95.9% (inactive) and 73.8% (inactive)
same,growth,HCT-116 colon; 100 µM,51.3% (inactive)
same,growth,HCC-2998 colon; 10 µM,109% (inactive)
same,growth,HCC-2998 colon; 100 µM,-5.61% (active)
same,growth,KM12 colon; 10 µM,111% (inactive) and 104% (inactive)
same,growth,KM12 colon; 100 µM,83% (inactive)
O=C1C(Cl)=C(Cl)C(Cl)(Cl)C(Cl)C1(Cl)Cl (configuration not stated),growth,BT-549 breast; 10 µM,96.4% (inactive)
same,growth,MDA-MB-435 melanoma; 10 µM,111% (inactive)
same,growth,SW-620 colon; 10 µM,105% (inactive)
same,growth,MCF7 breast; 10 µM,96.8% (inactive)
same,growth,HCT-116 colon; 10 µM,102% (inactive)
same,growth,HCC-2998 colon; 10 µM,106% (inactive)
same,growth,KM12 colon; 10 µM,109% (inactive)
COc1cc(N)ccc1Nc1c2ccccc2nc2ccccc12,growth,BT-549 breast; 10 µM,90% (inactive)
same,growth,MDA-MB-435 melanoma; 10 µM,87.9% (inactive)
same,growth,SW-620 colon; 10 µM,4.74% (active)
same,growth,MCF7 breast; 10 µM,12.5% (inactive)
same,growth,HCT-116 colon; 10 µM,-88.5% (active)
same,growth,HCC-2998 colon; 10 µM,94.8% (inactive)
same,growth,KM12 colon; 10 µM,36.2% (inactive)
O=C1c2cccc3cc([N+](=O)[O-])cc(c23)C(=O)N1CCN1CCCC1,growth,BT-549 breast; 10 µM,3.71% (active)
same,growth,MDA-MB-435 melanoma; 10 µM,16.2% (inactive)
same,growth,SW-620 colon; 10 µM,-4.97% (active)
same,growth,MCF7 breast; 10 µM,1.22% (active)
same,growth,HCT-116 colon; 10 µM,-37.6% (active)
same,growth,HCC-2998 colon; 10 µM,-69.6% (active)
same,growth,KM12 colon; 10 µM,1.61% (active)
COc1ccc2c(c1)[nH]c1c(/C=C/c3ccccc3)nccc12,growth,BT-549 breast; 10 µM,61.8% (inactive)
same,growth,MDA-MB-435 melanoma; 10 µM,85% (inactive)
same,growth,SW-620 colon; 10 µM,72.1% (inactive)
same,growth,MCF7 breast; 10 µM,65.7% (inactive)
same,growth,HCT-116 colon; 10 µM,29.9% (inactive)
same,growth,HCC-2998 colon; 10 µM,34.4% (inactive)
same,growth,KM12 colon; 10 µM,71.1% (inactive)
S=C1SCN(CCc2ccccc2)CN1CCc1ccccc1,growth,BT-549 breast; 10 µM,129% (inactive)
same,growth,MDA-MB-435 melanoma; 10 µM,98.6% (inactive)
same,growth,SW-620 colon; 10 µM,89.4% (inactive)
same,growth,MCF7 breast; 10 µM,40.7% (inactive)
same,growth,HCT-116 colon; 10 µM,102% (inactive)
same,growth,HCC-2998 colon; 10 µM,101% (inactive)
same,growth,KM12 colon; 10 µM,96.8% (inactive)
COc1ccc(C(C#N)=C2C=CC(=NO)C=C2)cc1,growth,BT-549 breast; 10 µM,106% (inactive)
same,growth,MDA-MB-435 melanoma; 10 µM,23.2% (inactive)
same,growth,SW-620 colon; 10 µM,12.1% (inactive)
same,growth,MCF7 breast; 10 µM,14.1% (inactive)
same,growth,HCT-116 colon; 10 µM,-37.2% (active)
same,growth,HCC-2998 colon; 10 µM,105% (inactive)
same,growth,KM12 colon; 10 µM,-24.7% (active)
CC(=O)O[C@H]1C(=O)[C@@]2(C)[C@H]([C@H](OC(=O)c3ccccc3)[C@]3(O)C[C@H](OC(=O)[C@H](O)[C@@H](NC(=O)c4ccccc4)c4ccccc4)C(C)=C1C3(C)C)[C@]1(OC(C)=O)CO[C@@H]1C[C@@H]2O,growth,BT-549 breast; 0.01 µM,-1.3% (active)
same,growth,BT-549 breast; 10 µM,6.6% (active)
same,growth,MDA-MB-435 melanoma; 0.01 µM,-84.7% (active)
same,growth,MDA-MB-435 melanoma; 2.5 µM,-41.9% (active)
same,growth,MDA-MB-435 melanoma; 5 µM,-19.9% (active)
same,growth,MDA-MB-435 melanoma; 10 µM,-4.97% (active) and -14.7% (active)
same,growth,SW-620 colon; 0.01 µM,24.4% (inactive)
same,growth,SW-620 colon; 2.5 µM,38.5% (inactive)
same,growth,SW-620 colon; 5 µM,50.3% (inactive)
same,growth,SW-620 colon; 10 µM,53.7% (inactive) and 53.5% (inactive)
same,growth,MCF7 breast; 0.01 µM,8.89% (active)
same,growth,MCF7 breast; 2.5 µM,14.3% (inactive)
same,growth,MCF7 breast; 5 µM,15.4% (inactive)
same,growth,MCF7 breast; 10 µM,15.4% (inactive) and 15.3% (inactive)
same,growth,HCT-116 colon; 0.01 µM,6.56% (active)
same,growth,HCT-116 colon; 2.5 µM,2.87% (active)
same,growth,HCT-116 colon; 5 µM,6.48% (active)
same,growth,HCT-116 colon; 10 µM,11.9% (inactive) and 8.9% (active)
same,growth,HCC-2998 colon; 0.01 µM,-65.6% (active)
same,growth,HCC-2998 colon; 2.5 µM,-10.3% (active)
same,growth,HCC-2998 colon; 5 µM,0.255% (active)
same,growth,HCC-2998 colon; 10 µM,-3.97% (active) and -21.4% (active)
same,growth,KM12 colon; 0.01 µM,10.6% (inactive)
same,growth,KM12 colon; 2.5 µM,1.85% (active)
same,growth,KM12 colon; 5 µM,4.45% (active)
same,growth,KM12 colon; 10 µM,2.94% (active) and 10.9% (inactive)
O=c1[nH]cc(/C=N\Nc2ccccc2)c(=O)[nH]1,growth,BT-549 breast; 10 µM,82.5% (inactive)
same,growth,MDA-MB-435 melanoma; 10 µM,42.5% (inactive)
same,growth,SW-620 colon; 10 µM,46.6% (inactive)
same,growth,MCF7 breast; 10 µM,56.1% (inactive)
same,growth,HCT-116 colon; 10 µM,57% (inactive)
same,growth,HCC-2998 colon; 10 µM,76.9% (inactive)
same,growth,KM12 colon; 10 µM,37.9% (inactive)
